Our source for the binding signal values is PMC5700166.

The experiment has as its target T1, GST-Nv-NF-kB (Ser allele) (Nematostella vectensis, UniProt A7UNT2 2-411).
T1 sequence: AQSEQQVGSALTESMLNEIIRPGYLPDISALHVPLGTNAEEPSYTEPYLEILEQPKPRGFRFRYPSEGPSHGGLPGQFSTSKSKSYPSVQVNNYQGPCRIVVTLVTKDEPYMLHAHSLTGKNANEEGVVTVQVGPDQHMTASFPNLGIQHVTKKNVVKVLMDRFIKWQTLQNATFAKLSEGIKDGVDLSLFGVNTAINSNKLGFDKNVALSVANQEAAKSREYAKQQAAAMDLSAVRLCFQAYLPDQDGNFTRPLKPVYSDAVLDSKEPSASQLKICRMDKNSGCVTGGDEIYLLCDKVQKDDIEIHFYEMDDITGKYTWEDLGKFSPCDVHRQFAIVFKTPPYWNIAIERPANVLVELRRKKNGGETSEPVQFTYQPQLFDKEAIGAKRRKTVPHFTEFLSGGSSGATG
The experiment in a line: protein-binding microarray (PBM); PBM: ~300 nM protein, 6 mM HEPES pH 7.8, 80 mM KCl, 0.5 mM EDTA, 0.5 mM EGTA, 6% glycerol, 35 ng/ul poly-dIdC, 1% milk, 1 h, room temperature; Ap Aiptasia and Nv Nematostella (sea anemones) / Co Capsaspora / Aq Amphimedon (sponge) / Dm Drosophila / Hu human; RHD is the Rel homology domain; high values mean tight binding. As to conditions: dsDNA, one strand shown.
The sequence “CCGATTAACATCAAAATTTTCCCTGATGTTAATCGGGTCTTGATTCGCTTGACGCTGCTG” gave a binding signal of 10.1 z-score.
As to “CCGATTAACATCAAGTTTTCCCCTGATGTTAATCGGGTCTTGATTCGCTTGACGCTGCTG”, the binding signal was 11.2 z-score.
The value for “CCGATTAACATCAAGGGAAATTCTGATGTTAATCGGGTCTTGATTCGCTTGACGCTGCTG” was 7.46 z-score; that for “CCGATTAACATCAAATTCCCACATGATGTTAATCGGGTCTTGATTCGCTTGACGCTGCTG” was 3.94 z-score; that for “CCGATTAACATCAATGGGATTTCTGATGTTAATCGGGTCTTGATTCGCTTGACGCTGCTG” was 2.22 z-score.
“CCGATTAACATCAAGGGGGTATCTGATGTTAATCGGGTCTTGATTCGCTTGACGCTGCTG”: the binding signal was found to be 4.28 z-score.
The value for “CCGATTAACATCAAAATTCCCTATGATGTTAATCGGGTCTTGATTCGCTTGACGCTGCTG” was 7.32 z-score; that for “CCGATTAACATCAGAAGTGGGAATGATGTTAATCGGGTCTTGATTCGCTTGACGCTGCTG” was 1.53 z-score.
Consider “CCGATTAACATCAGGGGGAACCATGATGTTAATCGGGTCTTGATTCGCTTGACGCTGCTG”, for which the binding signal is 7.3 z-score.
The figure for “CCGATTAACATCAAGGTTTCCCCTGATGTTAATCGGGTCTTGATTCGCTTGACGCTGCTG” is 10.3 z-score.
In turn, “CCGATTAACATCAGGGAATAACCTGATGTTAATCGGGTCTTGATTCGCTTGACGCTGCTG” yielded a binding signal of 6.75 z-score.
The figure for “CCGATTAACATCAGTATTTCCCATGATGTTAATCGGGTCTTGATTCGCTTGACGCTGCTG” is 3.53 z-score.
Take “CCGATTAACATCAGGGGATTCGATGATGTTAATCGGGTCTTGATTCGCTTGACGCTGCTG”: the binding signal is 7.7 z-score.
The figure for “CCGATTAACATCATGGGGAAAAATGATGTTAATCGGGTCTTGATTCGCTTGACGCTGCTG” is 8.82 z-score.
The value for “CCGATTAACATCAACATTCCCCCTGATGTTAATCGGGTCTTGATTCGCTTGACGCTGCTG” was 8.8 z-score; that for “CCGATTAACATCAACAATTTCCCTGATGTTAATCGGGTCTTGATTCGCTTGACGCTGCTG” was 6.92 z-score; that for “CCGATTAACATCAAAAAACCCCTTGATGTTAATCGGGTCTTGATTCGCTTGACGCTGCTG” was 7.86 z-score.
In turn, “CCGATTAACATCACGGGGATTTCTGATGTTAATCGGGTCTTGATTCGCTTGACGCTGCTG” came in with a binding signal of 10.8 z-score.
Regarding “CCGATTAACATCACTTTTTCCCCTGATGTTAATCGGGTCTTGATTCGCTTGACGCTGCTG”, the binding signal was 9.65 z-score.
In turn, “CCGATTAACATCAGCGGGAATCCTGATGTTAATCGGGTCTTGATTCGCTTGACGCTGCTG” registered a binding signal of 2.64 z-score.
The sequence “CCGATTAACATCAGATTTTCCCATGATGTTAATCGGGTCTTGATTCGCTTGACGCTGCTG” yielded a binding signal of 6.26 z-score.
Consider “CCGATTAACATCACCCTGGGAAATGATGTTAATCGGGTCTTGATTCGCTTGACGCTGCTG”, for which the binding signal is 1.51 z-score.
In turn, “CCGATTAACATCAGGGGGACTAATGATGTTAATCGGGTCTTGATTCGCTTGACGCTGCTG” came in with a binding signal of 4.4 z-score.
“CCGATTAACATCAAGGGGATCCCTGATGTTAATCGGGTCTTGATTCGCTTGACGCTGCTG” gave a binding signal of 7.34 z-score.
The figure for “CCGATTAACATCACGGGATTCCCTGATGTTAATCGGGTCTTGATTCGCTTGACGCTGCTG” is 5.14 z-score; for “CCGATTAACATCAGGGGGTTCTATGATGTTAATCGGGTCTTGATTCGCTTGACGCTGCTG” it is 6.75 z-score; for “CCGATTAACATCAAAAATCCCCTTGATGTTAATCGGGTCTTGATTCGCTTGACGCTGCTG” it is 13.5 z-score.
The figure for “CCGATTAACATCAAAAATACCCTTGATGTTAATCGGGTCTTGATTCGCTTGACGCTGCTG” is 7.74 z-score; for “CCGATTAACATCAAAGCTTCCCCTGATGTTAATCGGGTCTTGATTCGCTTGACGCTGCTG” it is 7.74 z-score.
The sequence “CCGATTAACATCAACTTCCCCCCTGATGTTAATCGGGTCTTGATTCGCTTGACGCTGCTG” displayed a binding signal of 6.34 z-score.
Regarding “CCGATTAACATCAGAAAATACCCTGATGTTAATCGGGTCTTGATTCGCTTGACGCTGCTG”, the binding signal turned out to be 7.72 z-score.
In the case of “CCGATTAACATCAAAAAGACCCCTGATGTTAATCGGGTCTTGATTCGCTTGACGCTGCTG”, the binding signal is 3.31 z-score.
“CCGATTAACATCAGGGAATCCCATGATGTTAATCGGGTCTTGATTCGCTTGACGCTGCTG” displayed a binding signal of 4.14 z-score.
The figure for “CCGATTAACATCAAGGGGTTTTCTGATGTTAATCGGGTCTTGATTCGCTTGACGCTGCTG” is 6.68 z-score; for “CCGATTAACATCAAAGTCCCGGGTGATGTTAATCGGGTCTTGATTCGCTTGACGCTGCTG” it is 3.64 z-score; for “CCGATTAACATCAGGGACTTTTATGATGTTAATCGGGTCTTGATTCGCTTGACGCTGCTG” it is 9.79 z-score.
The figure for “CCGATTAACATCAGGCAACCCCCTGATGTTAATCGGGTCTTGATTCGCTTGACGCTGCTG” is 3.97 z-score.
Regarding “CCGATTAACATCAGGGGGGTAACTGATGTTAATCGGGTCTTGATTCGCTTGACGCTGCTG”, the binding signal amounted to 4.34 z-score.
With “CCGATTAACATCAGGGGGGACTATGATGTTAATCGGGTCTTGATTCGCTTGACGCTGCTG”, the binding signal was found to be 4.88 z-score.
“CCGATTAACATCAGGGAAAATAATGATGTTAATCGGGTCTTGATTCGCTTGACGCTGCTG” registered a binding signal of 8.05 z-score.
